Compound activity from PubChem.
An excerpt weighted towards active compounds, which were near 3.1% of everything screened.
INS-1E GSIS act – GLuc luminescence reporter in INS-1E cells, primary screen for activators of glucose-dependent secretion of insulin. INS-1E GLuc reporter insulin secretion, 2-3 h. AID 743287, 2014. hit rate 0.61% among 370,000. activation, % at 16.6 µM;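 active = lowest replicate activation of at least 40%, so every replicate reaches that level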;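 also: 0% = median of neutral control wells and 100% = median of IBMX positive control wells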
RAD52 anneal inh – RAD52 DNA annealing inhibitors, primary screen, biochemical, FRET, single point, set 2 | DNA repair protein RAD52 homolog (Homo sapiens), P43351 | recombinant RAD52 DNA annealing, FRET fluorescence | inhibition, % at 18.7 µM | hit rate 0.46% among 360,000 | AID 651710, 2012;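 active = every replicate showing at least 50% inhibition; inconclusive = mean inhibition at least 50% but not in every replicate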
Target sequence (P43351 whole entry, looked up): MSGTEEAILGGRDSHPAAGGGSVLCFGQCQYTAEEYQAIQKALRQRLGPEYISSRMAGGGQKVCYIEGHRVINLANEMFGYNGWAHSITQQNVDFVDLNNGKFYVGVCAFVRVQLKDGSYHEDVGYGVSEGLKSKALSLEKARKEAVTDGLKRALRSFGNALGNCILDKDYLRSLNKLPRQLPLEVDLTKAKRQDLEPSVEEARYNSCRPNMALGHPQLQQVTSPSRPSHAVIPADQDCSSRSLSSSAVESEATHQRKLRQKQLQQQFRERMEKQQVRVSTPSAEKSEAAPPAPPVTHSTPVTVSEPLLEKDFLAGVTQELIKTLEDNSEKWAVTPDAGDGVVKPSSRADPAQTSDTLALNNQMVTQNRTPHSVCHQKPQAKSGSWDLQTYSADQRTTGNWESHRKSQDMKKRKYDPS
MLL AF4-AF9 inh – inhibitors of AF4 peptide binding to AF9, primary screen, biochemical, AlphaScreen, biotin-AF4 peptide, FLAG-AF9, single point; Protein AF-9 (Homo sapiens), P42568; inhibition, % at 10 µM; hit rate 0.47% among 350,000;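 active = every replicate reaching a set inhibition limit, whatever the replicate mean, cut at about 25% in these data; inconclusive = mean inhibition reaches that limit but some replicates miss it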;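 also: 0% = plate neutral control median and 100% = total signal loss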
DENV2 CPE rescue – inhibitors of DENV2 cytopathic effect, primary screen, cell-based, plate reader, single concentration | DENV2-infected cells, cytopathic effect rescue | CPE inhibition, % at 9.99 µM | hit rate 1.7% among 350,000; in the data active = CPE inhibition above about 20%, passing the limit was not always enough; inconclusive = no clear call, values can overlap the other calls; tested in BHK-21 cells;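 also: 0% = median of neutral control wells and 100% = median of positive control wells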
RAD54 branch – inhibitors of human RAD54 branch migration, primary screen, biochemical, fluorescence, single point; DNA repair and recombination protein RAD54-like (Homo sapiens), Q92698; RAD54 Holliday junction branch migration, FAM/BHQ fluorescence; inhibition, % at 10.4 µM; hit rate 0.14% among 360,000;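 active = mean normalized replicate activity at least 40 and at least half of replicates scoring 40 or more; inconclusive = only one of the two criteria met; inactive = mean below 40 and under half of replicates reaching 40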;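 also: 0% = median of neutral control wells and 100% = median of positive control wells; inhibitors cause a drop in the FAM fluorescence signal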
dFosB act – activators of delta FosB homodimer, primary screen, biochemical, fluorescence polarization, TAMRA-CDK5 oligo, single point; AID 493131, 2011; hit rate 0.99% among 340,000; activation, % at 25 µM; Protein FosB (Mus musculus), P13346; purified delta FosB; percent of positive-control signal above neutral wells;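 active = mean activation above about 17%, with every replicate also reaching it, limit read from the data, passing the limit was not always enough; inconclusive = only one of the two conditions met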
The depositor's hits bear a star; ? = inconclusive; · = no result shown; ! = not active in a repeat.

SMILES	INS-1E GSIS act	RAD52 anneal inh	MLL AF4-AF9 inh	DENV2 CPE rescue	RAD54 branch	dFosB act
CC(=O)N1CCCCN2[C@H](CO)[C@@H](c3ccc(C#Cc4ccccc4F)cc3)[C@H]2C1	-3.0	12.5	3.1	24.4*	2.4	·
CCC(=O)Nc1ccc2c(c1)C(=O)N(C)C[C@H](OC)[C@H](C)CN(C(=O)c1ccncc1)[C@H](C)CO2	-2.3	-15.4	2.0	2.2	-14.2	·
C[C@H](CO)N1C[C@H](C)[C@H](CN(C)CC2CC2)OCCCC[C@H](C)Oc2ccc(NC(=O)Nc3ccc4c(c3)OCO4)cc2C1=O	·	55.1*	35.9*	1.2	17.1	·
CS(=O)(=O)c1cnc(-c2ccccc2)nc1Oc1ccc(Cl)cc1	·	·	·	·	·	-8.0
CN(C)C(=O)c1cccc(-c2cnc3c(NC=O)cc(-c4cccc(F)c4)cn23)c1	9.0	-14.9	5.9	?	-2.6	·
C=CCNc1nc(NCc2ccc(NC(C)=O)cc2)c2sc(-c3ccccc3)cc2n1	-2.4	-31.5	-0.1	6.0	-7.9	·
Cc1noc(C)c1NC(=O)Nc1ccc2c(c1)C(=O)N([C@@H](C)CO)C[C@@H](C)[C@H](CN(C)S(C)(=O)=O)OCCCC[C@@H](C)O2	3.5	-9.5	-1.9	-6.3	·	·
O=C(Nc1ccccc1)C1=C[C@@H](c2ccc(C(F)(F)F)cc2)C[C@@H](OCCCCO)O1	-20.7	-44.0	3.7	46.1*!	-8.0	2.3
Cc1noc(C)c1NC(=O)N(C)C[C@@H]1Oc2ccc(NC(=O)NC(C)C)cc2C(=O)N([C@@H](C)CO)C[C@@H]1C	30.9	-5.4	-2.6	16.5	-0.3	·
CCc1cc2c(=O)[nH]c(COC)nc2s1	·	6.5	6.2	45.7*	·	-5.5
C[C@@H]1CN([C@@H](C)CO)C(=O)c2cc(NC(=O)NC3CCCCC3)ccc2O[C@@H]1CN(C)CC1CCCCC1	-11.6	-4.3	0.5	60.5*	6.5	·
C[C@@H]1CCCCO[C@H](CN(C)C(=O)C2CCCCC2)[C@@H](C)CN([C@@H](C)CO)C(=O)c2cc(NC(=O)CCC(F)(F)F)ccc2O1	-13.6	-3.5	-1.2	-6.9	0.6	·
Cc1c(CCOC(=O)CC23CC4CC(CC(C)(C4)C2)C3)sc[n+]1CC(=O)c1ccccc1	70.1	62.4*	27.1*	·	·	6.0
COCC(=O)Nc1ccc2c(c1)[C@H]1C[C@@H](CC(=O)NCc3ccncc3)O[C@H](CO)[C@H]1O2	-3.0	-3.7	-4.3	-2.3	-1.6	·
Cc1noc(C)c1NC(=O)Nc1cccc2c1O[C@@H](CN(C)S(=O)(=O)c1ccc(Cl)cc1)[C@@H](C)CN([C@@H](C)CO)C2=O	3.7	6.5	-0.8	-2.6	2.5	·
CCOc1ccc(Nc2nc(N)nc(CSC(=S)N3CCN(c4ccccc4)CC3)n2)cc1	5.6	-14.5	35.4*	9.3	·	9.6
CCS(=O)(=O)N1CC2(C1)[C@@H](c1ccccc1)[C@H](CO)N2Cc1ccc(F)cc1	-5.6	-14.1	-0.4	35.5*	·	·
O=C(NC1CCCCC1)[C@@H]1[C@@H](CO)[C@@H]2Cn3c(cccc3=O)[C@H]1N2CC1CCCCC1	-14.8	-1.3	-2.4	?	·	·
C[C@@H]1CCCCO[C@H](CN(C)C(=O)Cc2ccccc2)[C@@H](C)CN([C@H](C)CO)C(=O)c2cc(NS(=O)(=O)c3ccc(Cl)cc3)ccc2O1	-8.1	-2.0	-1.3	53.5*	-1.3	·
COc1cccc(NC(=O)N[C@@H]2CC[C@@H](CC(=O)N3CCOCC3)O[C@@H]2CO)c1	0.3	13.5	-2.1	64.1*	-0.7	·
COc1ccc(NC(=O)N(C)C[C@@H]2Oc3ccc(NC(=O)Cc4ccccc4)cc3CC(=O)N([C@H](C)CO)C[C@@H]2C)cc1	26.1	4.0	3.3	?	15.9	·
CCC(=O)Nc1ccc2c(c1)C(=O)N(C)C[C@@H](OC)[C@H](C)CN(Cc1ccccc1)[C@@H](C)CO2	-8.0	4.0	0.1	37.4*	-8.6	·
CC1CN(S(=O)(=O)c2cccc(C(=O)NN3CCN(C)CC3)c2)CC(C)O1 (stereo not drawn)	14.8	·	·	·	4.5	0.4
COCC#Cc1ccc2c(c1)O[C@H](CN(C)C(=O)C1CC1)[C@@H](C)CN([C@H](C)CO)S2(=O)=O	-4.1	-2.9	-3.2	-8.4	0.8	·
COc1ccccc1CNC(=O)C[C@H]1CC[C@@H]2[C@@H](COc3ccc(NC(=O)Nc4ccc(F)c(F)c4)cc3C(=O)N2C)O1	-6.5	-20.2	-2.8	2.7	0.3	·
SMILES	INS-1E GSIS act	RAD52 anneal inh	MLL AF4-AF9 inh	DENV2 CPE rescue	RAD54 branch	dFosB act
O=C(Nc1cccc(S(=O)(=O)N2CCCC2)c1)c1cccc(S(=O)(=O)N2CCOCC2)c1	-2.6	-18.0	25.6*	-3.0	-2.7	-5.7
C[C@H]1CN([C@@H](C)CO)S(=O)(=O)c2ccc(Br)cc2O[C@H]1CN(C)Cc1ccc(F)cc1	-7.9	-9.9	2.3	40.7*!	2.1	·
C[C@@H]1CN([C@@H](C)CO)C(=O)c2cc(NC(=O)CCC(F)(F)F)ccc2O[C@@H](C)CCCCO[C@H]1CN(C)Cc1ccc(C(=O)O)cc1	7.7	1.7	-4.9	5.3	13.2	·
C[C@@H]1CN([C@H](C)CO)C(=O)c2cc(NC(=O)Nc3ccc4c(c3)OCO4)ccc2O[C@H]1CN(C)Cc1ccc(C(F)(F)F)cc1	-8.9	7.1	4.4	-5.0	-0.5	·
CC(Oc1ccccc1Cl)C(=O)Nc1ccc(S(=O)(=O)Nc2nccs2)cc1 (stereo not drawn)	86.9*	-26.7	?	-4.6	-17.3	-6.7
CC(C)NC(=O)N(C)C[C@@H]1Oc2c(cccc2N(C)C)C(=O)N([C@H](C)CO)C[C@H]1C	-8.2	-22.3	-2.4	27.3*	-4.4	·
COc1ccc(-c2cnnn2-c2ccc(N)cc2)cc1OC	53.4*	·	·	·	18.3	-8.0
OCC[C@@H]1C[C@@H](O)[C@H](O)[C@@]2(CCCO2)O1	2.6	2.2	1.9	9.7	9.7	3.9
COc1ccc(CNC(=O)COC(=O)c2cncc(Br)c2)cc1	12.2	-25.3	-1.0	4.2	-7.9	-5.6
CCNc1nc(NC(N)=S)nc(NC(C)(C)C)n1	69.6*	-2.9	-0.7	2.3	·	-6.1
CCOC(=O)c1[nH]c2ccc(OC)cc2c1NC(=O)/C=C/c1ccc2c(c1)OCO2	65.6*	·	·	·	·	1.6
O=C(NCC(=O)N1CCN(S(=O)(=O)c2ccccc2)CC1)c1ccc2ccccc2c1	-10.0	-7.8	0.4	-0.4	-6.0	-8.5
CCCCc1c(-c2ccccc2OC)ncn1CCc1ccccc1	46.2*	10.9	15.2	-7.3	·	·
CC(C)NC(=O)N(C)C[C@H]1Oc2c(cccc2N(C)C)C(=O)N([C@@H](C)CO)C[C@H]1C	18.9	0.6	-1.9	21.8*	-1.6	·
